Legend:
Assay in all cases: log2 ratio of Biotin-Ahx-Ub-VS probe labelling (fragment/DMSO); higher = less target engagement (more negative = stronger competition), active = hit call of the paper (q ≤ 0.05, log2 ratio ≤ -1)
Conditions in all cases: compound concentration: 200 uM; treatment time: 3 h
USP34 = USP34 (UniProt Q70CQ2)
Summary of the method: (§1)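 Labelling with Biotin-Ahx-Ub-VS (0.5 µM final, 1 h) followed a 3 h triplicate treatment of HEK293T lysate (495 µg per sample, Tris/CHAPS/IGEPAL buffer with protease inhibitors) with fragment at 200 µM or vehicle. Labelled DUBs were NeutrAvidin-enriched, digested with LysC and trypsin, and run by diaPASEF LC-MS/MS. The values, average log2 fragment/vehicle ratios by unpaired t-test, come from global-median-normalised Spectronaut label-free quantities. Proteins with ≥2 unique peptides were used.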

USP36 = target: T1, USP36 (UniProt Q9P275)
T1 sequence (whole entry): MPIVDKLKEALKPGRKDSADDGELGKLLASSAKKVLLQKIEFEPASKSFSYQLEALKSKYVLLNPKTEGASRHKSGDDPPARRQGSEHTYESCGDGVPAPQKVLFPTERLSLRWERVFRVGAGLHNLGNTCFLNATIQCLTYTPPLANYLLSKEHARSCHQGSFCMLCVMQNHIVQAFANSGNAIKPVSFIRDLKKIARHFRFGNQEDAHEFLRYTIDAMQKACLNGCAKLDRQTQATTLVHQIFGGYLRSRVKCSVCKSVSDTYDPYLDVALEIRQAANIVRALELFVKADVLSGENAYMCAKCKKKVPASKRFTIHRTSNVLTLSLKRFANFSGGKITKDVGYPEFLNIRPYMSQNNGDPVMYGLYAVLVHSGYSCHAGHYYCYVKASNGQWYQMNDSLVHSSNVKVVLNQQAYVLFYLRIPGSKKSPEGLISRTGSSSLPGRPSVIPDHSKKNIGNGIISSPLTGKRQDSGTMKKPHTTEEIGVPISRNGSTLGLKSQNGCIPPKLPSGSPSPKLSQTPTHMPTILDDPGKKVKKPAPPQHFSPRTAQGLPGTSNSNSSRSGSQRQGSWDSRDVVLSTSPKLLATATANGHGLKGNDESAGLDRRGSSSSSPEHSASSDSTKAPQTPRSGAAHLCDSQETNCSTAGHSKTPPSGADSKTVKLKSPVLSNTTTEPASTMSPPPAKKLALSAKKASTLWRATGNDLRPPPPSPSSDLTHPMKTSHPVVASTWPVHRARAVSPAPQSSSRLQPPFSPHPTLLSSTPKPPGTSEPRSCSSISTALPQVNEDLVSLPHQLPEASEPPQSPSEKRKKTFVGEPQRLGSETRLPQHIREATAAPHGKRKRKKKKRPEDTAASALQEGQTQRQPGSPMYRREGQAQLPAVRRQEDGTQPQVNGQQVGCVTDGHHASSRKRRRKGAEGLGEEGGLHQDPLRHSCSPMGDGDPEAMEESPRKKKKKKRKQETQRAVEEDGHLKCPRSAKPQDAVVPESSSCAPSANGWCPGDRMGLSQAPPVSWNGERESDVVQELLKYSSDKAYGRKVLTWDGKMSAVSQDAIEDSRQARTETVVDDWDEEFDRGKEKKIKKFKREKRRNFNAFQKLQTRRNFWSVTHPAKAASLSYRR
Summary of the method: as §1

USP38 = target: T2, USP38 (UniProt Q8NB14)
T2 sequence (whole entry): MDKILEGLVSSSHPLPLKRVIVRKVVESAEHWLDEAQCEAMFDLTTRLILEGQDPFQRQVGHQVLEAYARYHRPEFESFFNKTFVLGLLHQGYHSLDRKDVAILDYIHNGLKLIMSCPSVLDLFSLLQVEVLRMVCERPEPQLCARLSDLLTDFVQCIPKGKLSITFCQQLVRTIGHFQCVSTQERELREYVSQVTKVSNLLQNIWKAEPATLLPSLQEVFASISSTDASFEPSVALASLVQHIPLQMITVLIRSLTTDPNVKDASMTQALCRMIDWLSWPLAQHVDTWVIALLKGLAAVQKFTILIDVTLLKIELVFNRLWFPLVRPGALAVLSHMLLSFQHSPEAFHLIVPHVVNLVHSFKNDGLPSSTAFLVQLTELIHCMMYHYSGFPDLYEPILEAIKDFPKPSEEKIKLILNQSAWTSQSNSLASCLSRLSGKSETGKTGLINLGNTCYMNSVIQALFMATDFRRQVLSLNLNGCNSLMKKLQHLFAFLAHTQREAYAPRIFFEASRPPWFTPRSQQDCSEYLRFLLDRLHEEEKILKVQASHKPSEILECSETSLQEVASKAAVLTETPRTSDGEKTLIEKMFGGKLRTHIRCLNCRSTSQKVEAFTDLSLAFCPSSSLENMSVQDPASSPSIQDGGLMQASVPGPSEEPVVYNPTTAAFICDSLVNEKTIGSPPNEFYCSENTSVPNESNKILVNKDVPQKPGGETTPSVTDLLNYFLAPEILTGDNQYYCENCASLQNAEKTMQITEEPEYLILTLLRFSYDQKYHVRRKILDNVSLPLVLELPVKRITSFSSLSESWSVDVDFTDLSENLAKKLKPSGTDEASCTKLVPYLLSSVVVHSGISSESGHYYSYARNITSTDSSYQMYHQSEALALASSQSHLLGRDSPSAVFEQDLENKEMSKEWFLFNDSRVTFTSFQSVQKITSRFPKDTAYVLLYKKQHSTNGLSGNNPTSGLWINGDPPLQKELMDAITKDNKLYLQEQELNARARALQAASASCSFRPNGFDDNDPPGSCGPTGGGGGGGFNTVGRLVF
Summary of the method: as §1

USP39 = target: T3, USP39 (UniProt Q53GS9)
T3 sequence (whole entry): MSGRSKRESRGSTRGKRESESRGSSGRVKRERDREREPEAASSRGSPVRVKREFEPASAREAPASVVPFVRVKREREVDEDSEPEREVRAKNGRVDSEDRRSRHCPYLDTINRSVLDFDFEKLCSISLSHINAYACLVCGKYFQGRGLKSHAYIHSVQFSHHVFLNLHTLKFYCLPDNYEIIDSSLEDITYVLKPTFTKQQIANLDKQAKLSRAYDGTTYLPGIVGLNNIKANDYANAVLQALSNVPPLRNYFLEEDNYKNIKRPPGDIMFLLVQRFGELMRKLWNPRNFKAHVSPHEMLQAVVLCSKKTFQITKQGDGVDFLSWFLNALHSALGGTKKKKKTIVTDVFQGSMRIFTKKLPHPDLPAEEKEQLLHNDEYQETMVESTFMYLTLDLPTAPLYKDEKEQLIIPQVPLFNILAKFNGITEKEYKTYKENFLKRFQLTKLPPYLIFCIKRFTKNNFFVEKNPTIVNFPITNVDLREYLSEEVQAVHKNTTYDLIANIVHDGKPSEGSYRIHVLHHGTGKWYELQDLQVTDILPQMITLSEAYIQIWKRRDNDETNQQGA
Summary of the method: as §1

USP4 = target: T4, USP4 (UniProt Q13107)
T4 sequence (whole entry): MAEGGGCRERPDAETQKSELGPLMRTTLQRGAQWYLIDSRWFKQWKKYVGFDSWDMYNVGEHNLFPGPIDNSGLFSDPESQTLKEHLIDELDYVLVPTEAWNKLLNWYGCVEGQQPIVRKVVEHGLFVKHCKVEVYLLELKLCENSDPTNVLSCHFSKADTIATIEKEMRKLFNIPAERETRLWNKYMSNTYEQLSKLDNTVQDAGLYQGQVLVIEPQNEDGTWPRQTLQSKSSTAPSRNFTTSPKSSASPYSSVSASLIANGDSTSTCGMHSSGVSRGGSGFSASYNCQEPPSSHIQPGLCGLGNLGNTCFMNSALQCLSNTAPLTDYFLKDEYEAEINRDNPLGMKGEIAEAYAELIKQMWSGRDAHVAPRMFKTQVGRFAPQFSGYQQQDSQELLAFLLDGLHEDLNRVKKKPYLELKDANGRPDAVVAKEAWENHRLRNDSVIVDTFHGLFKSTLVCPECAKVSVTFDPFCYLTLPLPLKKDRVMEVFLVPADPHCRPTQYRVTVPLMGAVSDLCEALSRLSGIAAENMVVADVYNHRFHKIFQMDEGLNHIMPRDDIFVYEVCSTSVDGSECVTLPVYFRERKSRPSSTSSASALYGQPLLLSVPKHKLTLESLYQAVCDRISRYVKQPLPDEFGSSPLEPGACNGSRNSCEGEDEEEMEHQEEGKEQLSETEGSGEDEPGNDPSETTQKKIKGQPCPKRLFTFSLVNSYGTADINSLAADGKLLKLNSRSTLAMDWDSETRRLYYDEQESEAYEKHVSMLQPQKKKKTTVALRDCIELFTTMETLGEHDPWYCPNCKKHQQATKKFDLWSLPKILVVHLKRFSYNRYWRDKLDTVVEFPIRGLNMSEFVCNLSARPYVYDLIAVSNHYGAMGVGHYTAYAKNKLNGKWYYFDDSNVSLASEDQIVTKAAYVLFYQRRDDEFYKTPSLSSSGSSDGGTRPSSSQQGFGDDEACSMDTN
Summary of the method: as §1

Measured: log2 ratio of Biotin-Ahx-Ub-VS probe labelling

USP34, sequence (Q70CQ2 whole entry, the tested form may be a part): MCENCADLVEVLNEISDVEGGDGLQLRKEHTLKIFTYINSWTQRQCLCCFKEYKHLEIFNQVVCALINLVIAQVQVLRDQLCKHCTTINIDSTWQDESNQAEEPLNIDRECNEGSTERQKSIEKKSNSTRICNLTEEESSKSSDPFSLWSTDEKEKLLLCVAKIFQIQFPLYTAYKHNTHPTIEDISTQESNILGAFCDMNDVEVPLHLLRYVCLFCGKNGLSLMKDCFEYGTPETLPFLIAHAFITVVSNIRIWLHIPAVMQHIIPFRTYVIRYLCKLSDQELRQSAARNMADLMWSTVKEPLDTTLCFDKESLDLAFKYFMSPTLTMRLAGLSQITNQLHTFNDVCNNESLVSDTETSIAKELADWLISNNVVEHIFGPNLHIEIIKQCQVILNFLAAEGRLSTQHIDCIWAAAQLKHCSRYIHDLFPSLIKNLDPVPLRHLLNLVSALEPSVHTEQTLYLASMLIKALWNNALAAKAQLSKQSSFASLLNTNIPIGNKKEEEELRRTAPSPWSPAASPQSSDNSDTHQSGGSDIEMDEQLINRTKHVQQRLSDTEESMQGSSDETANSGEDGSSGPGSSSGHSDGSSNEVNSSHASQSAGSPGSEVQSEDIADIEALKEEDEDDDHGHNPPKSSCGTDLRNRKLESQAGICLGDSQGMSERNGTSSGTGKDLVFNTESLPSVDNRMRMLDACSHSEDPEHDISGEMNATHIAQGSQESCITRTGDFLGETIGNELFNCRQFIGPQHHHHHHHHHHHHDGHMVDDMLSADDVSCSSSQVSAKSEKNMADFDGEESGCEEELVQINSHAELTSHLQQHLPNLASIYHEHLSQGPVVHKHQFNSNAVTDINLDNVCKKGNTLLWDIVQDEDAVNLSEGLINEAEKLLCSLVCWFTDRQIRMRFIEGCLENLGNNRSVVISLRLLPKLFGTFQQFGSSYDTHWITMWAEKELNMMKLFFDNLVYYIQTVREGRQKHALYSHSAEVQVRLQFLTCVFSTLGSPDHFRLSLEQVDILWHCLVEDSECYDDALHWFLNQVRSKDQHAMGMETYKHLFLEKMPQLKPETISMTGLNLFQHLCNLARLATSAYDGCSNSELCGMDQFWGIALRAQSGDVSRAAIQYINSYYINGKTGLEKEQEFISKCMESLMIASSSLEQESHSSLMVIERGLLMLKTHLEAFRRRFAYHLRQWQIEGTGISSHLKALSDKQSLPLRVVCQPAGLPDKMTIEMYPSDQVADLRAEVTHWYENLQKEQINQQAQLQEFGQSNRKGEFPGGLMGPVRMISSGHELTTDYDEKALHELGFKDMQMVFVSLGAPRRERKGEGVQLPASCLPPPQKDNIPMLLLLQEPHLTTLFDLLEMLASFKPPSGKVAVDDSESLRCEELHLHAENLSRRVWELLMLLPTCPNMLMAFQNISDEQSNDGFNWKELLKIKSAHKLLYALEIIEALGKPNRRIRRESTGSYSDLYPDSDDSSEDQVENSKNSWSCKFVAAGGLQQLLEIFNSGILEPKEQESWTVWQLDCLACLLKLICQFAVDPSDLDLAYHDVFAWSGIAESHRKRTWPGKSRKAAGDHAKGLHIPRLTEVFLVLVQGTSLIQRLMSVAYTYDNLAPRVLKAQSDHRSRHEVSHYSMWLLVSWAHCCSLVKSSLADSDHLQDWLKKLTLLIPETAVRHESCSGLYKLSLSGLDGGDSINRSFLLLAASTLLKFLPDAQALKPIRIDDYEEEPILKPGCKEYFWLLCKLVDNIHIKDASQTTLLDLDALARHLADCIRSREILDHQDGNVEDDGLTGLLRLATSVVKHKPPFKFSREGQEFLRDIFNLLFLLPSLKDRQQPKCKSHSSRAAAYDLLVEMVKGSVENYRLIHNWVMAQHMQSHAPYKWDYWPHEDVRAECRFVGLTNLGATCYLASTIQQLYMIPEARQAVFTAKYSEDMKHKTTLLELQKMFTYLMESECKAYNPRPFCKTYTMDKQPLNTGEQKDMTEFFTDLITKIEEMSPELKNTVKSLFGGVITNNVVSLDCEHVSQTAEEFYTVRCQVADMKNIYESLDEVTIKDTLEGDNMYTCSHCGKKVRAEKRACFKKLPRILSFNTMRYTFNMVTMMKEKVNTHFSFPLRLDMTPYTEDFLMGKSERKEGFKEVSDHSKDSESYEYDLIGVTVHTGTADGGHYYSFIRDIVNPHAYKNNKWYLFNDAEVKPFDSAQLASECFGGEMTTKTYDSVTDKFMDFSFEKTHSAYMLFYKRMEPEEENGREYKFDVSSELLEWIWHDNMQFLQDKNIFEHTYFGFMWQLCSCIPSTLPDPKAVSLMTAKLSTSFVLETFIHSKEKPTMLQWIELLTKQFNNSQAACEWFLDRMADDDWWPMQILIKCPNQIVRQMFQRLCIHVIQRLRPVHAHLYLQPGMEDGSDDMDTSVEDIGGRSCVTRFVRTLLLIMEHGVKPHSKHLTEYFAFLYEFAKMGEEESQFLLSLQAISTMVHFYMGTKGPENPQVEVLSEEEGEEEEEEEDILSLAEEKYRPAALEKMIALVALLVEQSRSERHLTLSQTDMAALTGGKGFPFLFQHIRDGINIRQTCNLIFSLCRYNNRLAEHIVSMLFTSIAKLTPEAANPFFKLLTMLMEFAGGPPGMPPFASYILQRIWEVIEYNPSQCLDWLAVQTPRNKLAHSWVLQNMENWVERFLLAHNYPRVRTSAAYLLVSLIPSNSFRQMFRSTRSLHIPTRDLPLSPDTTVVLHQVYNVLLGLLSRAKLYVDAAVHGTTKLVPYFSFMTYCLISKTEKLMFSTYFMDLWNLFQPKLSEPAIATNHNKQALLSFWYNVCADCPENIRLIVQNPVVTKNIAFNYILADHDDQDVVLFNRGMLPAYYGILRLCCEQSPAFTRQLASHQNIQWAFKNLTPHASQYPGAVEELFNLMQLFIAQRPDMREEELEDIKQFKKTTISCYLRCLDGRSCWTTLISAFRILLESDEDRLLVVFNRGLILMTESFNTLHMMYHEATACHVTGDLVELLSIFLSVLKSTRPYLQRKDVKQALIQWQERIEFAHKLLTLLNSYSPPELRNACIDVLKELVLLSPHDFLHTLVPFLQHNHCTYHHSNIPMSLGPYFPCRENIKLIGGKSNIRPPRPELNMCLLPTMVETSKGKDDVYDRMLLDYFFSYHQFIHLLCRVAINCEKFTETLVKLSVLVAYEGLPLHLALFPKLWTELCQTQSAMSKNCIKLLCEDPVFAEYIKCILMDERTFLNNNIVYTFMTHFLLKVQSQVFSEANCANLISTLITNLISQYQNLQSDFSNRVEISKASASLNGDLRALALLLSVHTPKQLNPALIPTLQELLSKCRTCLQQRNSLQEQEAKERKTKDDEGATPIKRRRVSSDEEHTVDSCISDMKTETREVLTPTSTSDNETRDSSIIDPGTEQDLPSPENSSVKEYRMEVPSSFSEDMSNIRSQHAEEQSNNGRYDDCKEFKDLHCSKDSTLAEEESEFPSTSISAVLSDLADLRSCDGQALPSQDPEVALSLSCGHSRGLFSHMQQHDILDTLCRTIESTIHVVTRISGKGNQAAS

Cc1ccccc1OCC(=O)N1CCN(C(=O)CCl)CC1
inactive: USP34 -0.131 | USP36 -0.102 | USP38 -0.159 | USP39 0.114 | USP4 -0.0294
